Compounds without any hit were thinned out: in the full panel of roughly 83,000, 20% have a hit.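 Assay: single dose, 48 h. Readout: percent growth (0 = no net growth; negative = cell death). Active: <10.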 Unmarked numbers belong to inactive results. Calls of active or inactive are those of the source.
Experiments:
Experiment in all cases: NCI-60 one-dose screen, 48 h (100 = growth as untreated, 0 = no growth, -100 = all killed)
[1] = tested on: SK-MEL-2 melanoma; details: 10 µM unless noted
[2] = tested on: SN12C renal; details: 10 µM unless noted
[3] = tested on: UO-31 renal; details: 10 µM unless noted
[4] = tested on: TK-10 renal; details: 10 µM unless noted
[5] = tested on: ACHN renal; details: 10 µM unless noted
[6] = tested on: CAKI-1 renal; details: 10 µM unless noted
[7] = tested on: A498 renal; details: 10 µM unless noted
[8] = tested on: CCRF-CEM leukemia; details: 10 µM
[9] = tested on: SR leukemia; details: 10 µM unless noted
[10] = tested on: RPMI-8226 leukemia; details: 10 µM unless noted
[11] = tested on: OVCAR-8 ovarian; details: 10 µM unless noted
[12] = tested on: OVCAR-5 ovarian; details: 10 µM unless noted
[13] = tested on: OVCAR-4 ovarian; details: 10 µM unless noted
[14] = tested on: SK-OV-3 ovarian; details: 10 µM unless noted
[15] = tested on: IGROV1 ovarian; details: 10 µM unless noted
[16] = tested on: OVCAR-3 ovarian; details: 10 µM unless noted
[17] = tested on: NCI/ADR-RES ovarian; details: 10 µM unless noted
[18] = tested on: MOLT-4 leukemia; details: 10 µM unless noted
[19] = tested on: HS 578T breast; details: 10 µM unless noted

Row | SMILES | growth [1] | growth [2] | growth [3] | growth [4] | growth [5] | growth [6] | growth [7] | growth [8] [%] | growth [9] | growth [10] | growth [11] | growth [12] | growth [13] | growth [14] | growth [15] | growth [16] | growth [17] | growth [18] | growth [19]
1 | Cn1c2ccccc2c2ccccc21 | 99.4% | 107% | 75% | 97.5% | 105% | 101% | 115% | 92.5 | 87.6% | 94.3% | 98.3% | 107% | 105% | 102% | 102% | 107% | 101% |  | 
2 | CCCCCCCCCCCC(=O)OC(C)C(=O)Nc1ccccc1 (configuration not stated) | 97.6% | 93% | 78.2% | 94.9% | 87.6% | 91.2% | 103% |  | 86.1% | 99.8% | 95.4% | 95.2% | 105% | 97.6% | 103% | 102% | 100% | 96.1% | 94.3%
3 | COc1ccc(Nc2c3ccccc3nc3ccccc23)cc1 | 54.5% | 30.1% | 7.72% (active) | 51.8% | -11% (active) | 10.2% | 42.1% |  | 1.46% (active) | 28.1% | 14.7% | 36.4% | 41.5% | 36.1% | 22.1% | 28.3% | 28.1% | -9.93% (active) | 59.5%
4 | CCCC[N+](C)(N)CCCC | 108% | 104% | 91.7% | 109% | 99.7% | 94.4% | 115% |  |  | 94.3% | 99.2% | 103% | 108% | 102% | 119% | 113% | 119% | 94.6% | 115%
5 | CCn1cnc(C[C@H](NC(=O)[C@@H](NC(=O)Nc2cc(C(F)(F)F)cc(C(F)(F)F)c2)C(C)(C)C)C(=O)OC)c1 | -91% [100 µM] (active) | -96.2% [100 µM] (active) | -94.1% [100 µM] (active) | -97.6% [100 µM] (active) | -95.8% [100 µM] (active) | -96% [100 µM] (active) | -91.6% [100 µM] (active) |  | -38.1% [100 µM] (active) | -58.6% [100 µM] (active) | -79.5% [100 µM] (active) | -92.8% [100 µM] (active) | -82.7% [100 µM] (active) | -100% [100 µM] (active) | -71.5% [100 µM] (active) | -96.5% [100 µM] (active) | 7.32% [100 µM] (active) | -49% [100 µM] (active) | -2.17% [100 µM] (active)
6 | CNCCCNCCCCNCCCN1C(=O)c2ccc3c4c(ccc(c24)C1=O)C(=O)N(CCCNCc1ccccc1OC)C3=O | 14% | 24.6% | 16.8% | 41.9% | 26% | 28.6% | 45.1% | 45.8 |  | 15% | 41.9% | 55.9% | -10.8% (active) | 54.4% | 12.7% | 6.09% (active) | 43.4% | 24.9% | 12.5%
7 | CC(O)CN(CC(C)O)N(CC(C)O)CC(C)O (configuration not stated) | 121% | 107% | 91.1% | 99.3% | 99% | 98.9% | 104% |  | 94.2% |  | 97.9% | 101% | 98.2% | 109% | 113% | 109% | 106% | 102% | 108%
8 | COC(=O)c1cc(=O)nc(N/N=C/c2ccccc2O)s1 | 97.9% | 90.9% | 61.4% | 112% | 92.3% | 79% | 112% |  |  | 87.9% | 97.5% | 104% | 50.8% | 103% | 88.6% | 88.6% | 89.3% | 72.1% | 108%
9 | Cc1ccc(NC(=O)CCl)cc1Cl | 85.1% | 93.6% | 98.5% | 103% | 92.3% | 90.8% | 119% |  | 51.9% | 91% | 92.9% | 108% | 89.2% | 102% | 63.8% | 114% | 107% | 81.8% | 93.8%
10 | CC#Cc1nc(Nc2cc(C)[nH]n2)c2ccccc2n1 | -51.2% [100 µM] (active) | -0.924% [100 µM] (active) | -6.22% [100 µM] (active) | 3.15% [100 µM] (active) | 3.22% [100 µM] (active) | -33.2% [100 µM] (active) | -94% [100 µM] (active) |  | -5.19% [100 µM] (active) | -21.3% [100 µM] (active) | 13.8% [100 µM] | 29.4% [100 µM] | 20% [100 µM] | 29.4% [100 µM] | -46.7% [100 µM] (active) | -59% [100 µM] (active) | 20.3% [100 µM] | -43.3% [100 µM] (active) | 
11 | CC(C)(C)c1cc(C[P+](c2ccc(Cl)cc2)(c2ccc(Cl)cc2)c2ccc(Cl)cc2)cc(C(C)(C)C)c1O | 76.2% | 91.6% | 64.4% | 105% | 98.7% | 84.2% | 98.5% |  | 39.5% | 10.9% | 85.8% | 105% | 79.2% | 88.9% | 52.1% | 90.3% | 97.2% | 35.7% | 105%
12 | O=C(CCl)c1ccc2c(c1)CCCC2 | 80.3% | 96.5% | 91.2% | 86.7% | 98.4% | 74.9% | 101% |  | 7.36% (active) | 84.6% | 95.6% | 107% | 107% | 110% | 89.2% | 114% | 108% | 68.6% | 94.7%
13 | CCOC(=O)/C(C#N)=C(/CC)OCC | 91.7% | 109% | 84.1% | 91.9% | 94.6% | 95.4% | 122% |  | 85.6% |  | 98.8% | 106% | 106% | 105% | 105% | 104% | 112% | 85% | 115%
14 | COC(=O)[C@H](Cc1cn(C)cn1)NC(=O)[C@@H](NC(=O)Nc1cc(C(F)(F)F)cc(C(F)(F)F)c1)C(C)(C)C | -88.7% [100 µM] (active) | -91.8% [100 µM] (active) | 61.1% [100 µM] | -82% [100 µM] (active) | 0.692% [100 µM] (active) | 55% [100 µM] | -77% [100 µM] (active) |  | -41.3% [100 µM] (active) | -53.8% [100 µM] (active) | -55.2% [100 µM] (active) | 39.7% [100 µM] | -71.5% [100 µM] (active) | -25.6% [100 µM] (active) | -63% [100 µM] (active) | -99.3% [100 µM] (active) | 78.1% [100 µM] | -25.7% [100 µM] (active) | 
15 | c1cc[c]([Bi]([c]2ccccc2)[c]2ccccc2)cc1 | 116% | 97.1% | 84.8% | 94.6% | 105% | 88.6% | 89.3% | 86.5 |  | 91% | 101% | 99.3% | 89.3% | 111% | 107% | 105% | 98% | 108% | 100%
16 | CCCCCCC(C(=O)OCC)(C(=O)OCC)C1CCCCCC1 | 114% | 101% | 90.6% | 102% | 101% | 89.9% | 96.7% |  | 101% |  | 107% | 102% | 101% | 95.7% | 102% | 117% | 106% | 104% | 105%
17 | [N-]=[N+]=Nc1ncc(-c2ccc(C(F)(F)F)cc2)c(NC2CCCCCC2)n1 | 5.91% [100 µM] (active) | 42.5% [100 µM] | 22.1% [100 µM] | 45.3% [100 µM] | 26.8% [100 µM] | -14.6% [100 µM] (active) | 32.9% [100 µM] |  | -21.8% [100 µM] (active) |  | 37.2% [100 µM] | 65% [100 µM] | 28.9% [100 µM] | 71.6% [100 µM] | 36.3% [100 µM] | 7.63% [100 µM] (active) | 43.7% [100 µM] | 16.9% [100 µM] | 52.3% [100 µM]
